DT40 TDP1 CPT = DT40-hTDP1 cell growth loss with CPT; chicken DT40 Tdp1-/-;hTDP1 cells + 20 nM CPT, ATP luminescence, 48 h; Potency, µM (titrated, usually from 46.2 µM), for the others: at the top dose activity change, negative = growth inhibition, usual class: inhibitors; actives 12% (n = 420,000); AID 686979; note: potency is the fitted concentration of half-maximal effect; nearly all actives have a fitted effect of over 55% in size
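Cell growth measured by CellTiter-Glo luminescence after a minimum 48 h, 37 C compound exposure with 20 nM CPT in Tdp1-knockout DT40 cells stably expressing hTDP1, seeded 400/well; qHTS titration format.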
RORg inh = ROR gamma (mouse) transcription inhibition. P51450. Drosophila S2 Gal4-RORgamma UAS-luciferase reporter, 20 h. Potency, µM (doses to about 53.6 µM), for the others: at the highest dose activity change, negative = inhibition, actives largely listed as inhibitors. actives 5.4% (n = 310,000). AID 2551; note: potency is the fitted concentration of half-maximal effect; nearly all actives have a fitted effect of over 60% in size
Target sequence (P51450 whole entry, looked up, the tested form may be a part): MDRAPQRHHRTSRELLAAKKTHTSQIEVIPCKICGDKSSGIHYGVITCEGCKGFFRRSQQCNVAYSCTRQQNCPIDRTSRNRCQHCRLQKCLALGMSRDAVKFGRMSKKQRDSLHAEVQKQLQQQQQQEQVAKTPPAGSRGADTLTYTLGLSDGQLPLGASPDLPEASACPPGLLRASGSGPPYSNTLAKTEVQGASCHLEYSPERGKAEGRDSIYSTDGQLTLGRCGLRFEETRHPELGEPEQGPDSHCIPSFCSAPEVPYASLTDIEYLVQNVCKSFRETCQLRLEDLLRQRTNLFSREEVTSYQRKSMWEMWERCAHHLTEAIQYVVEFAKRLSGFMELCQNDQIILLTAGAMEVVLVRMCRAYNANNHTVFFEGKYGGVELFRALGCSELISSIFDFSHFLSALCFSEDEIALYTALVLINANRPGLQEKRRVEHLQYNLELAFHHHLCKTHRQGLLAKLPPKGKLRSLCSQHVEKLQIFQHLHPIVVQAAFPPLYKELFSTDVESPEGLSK
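Stable Schneider cell line, Gal4 DNA-binding domain fused to ROR gamma, UAS-luciferase. Cmpd 1 hr RT → CuSO4 700 uM final → 20 hr RT → luciferase reagent 10 min → luminescence.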
LDHA inh = blocks human lactate dehydrogenase A; P00338; purified LDHA, NADH/diaphorase-resazurin fluorescence; hits give low values; activity change, % (values are at about 110 or 230 µM); actives 0.15% (n = 480,000); in the data active = activity change below about -30%; inconclusive = mostly about -25% to -30%;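 note: plate controls were DMSO wells for no effect and wells without enzyme for full effect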
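Resorufin fluorescence (ex540/em590), read at 0 and 20 min after diaphorase/resazurin addition, reports the NADH left after a 5 min room-temperature reaction of 2 nM human LDH5 with 0.06 mM NADH and 0.2 mM pyruvate.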
VP16 counter = counter-screen for ROR gamma inhibitors: Gal4-VP16 reporter; Drosophila S2 Gal4-VP16 UAS-luciferase, luminescence, 20 h; Potency, µM (series often up to 53.6 µM), without a hit: top-dose activity, negative = inhibition, usual class: inhibitors; actives 3.5% (n = 310,000); AID 2546;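 note: Gal4-VP16 expression switched on by copper sulfate through the metallothionein promoter; potency is the fitted concentration of half-maximal effect; nearly all actives have a fitted effect of over 50% in size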
DT40 TDP1 no CPT = qHTS for Inhibitors of human tyrosyl-DNA phosphodiesterase 1 (TDP1): qHTS in cells in absence of CPT. DT40 Tdp1-/- hTDP1 cells, no CPT, ATP luminescence, 48 h. Potency, µM (series often up to 46.2 µM), without a hit: at the top dose activity change, negative = growth inhibition, most hits filed as inhibitors. actives 15% (n = 420,000); note: potency is the fitted concentration of half-maximal effect; nearly all actives have a fitted effect of over 55% in size
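Luminescent ATP content (CellTiter-Glo) served as the growth readout. Knockout chicken DT40 cells expressing human TDP1 were exposed to compounds without camptothecin for a minimum 48 hr at 37 °C.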
IL-1B inflam inh = inhibitors of inflammasome signaling (IL-1 beta secretion); THP-1 LPS/ATP IL-1B secretion, AlphaLISA, 16 h; hits give low values; activity change, % at 57.5 µM; actives 4.7% (n = 360,000); in the data active = activity change below about -50%; inconclusive = mostly about -30% to -49%
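Secreted IL-1B measured by AlphaLISA bead assay after 16 h compound exposure of THP-1 cells; compounds (final up to 57.5 uM) added 1 h before LPS (250 ng/mL) and ATP (1.25 mM) stimulation; lower signal means less secretion.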
Numbers without * were called inactive; i = inactive; u = inconclusive; x = no result given; [ ] = another dose, or the depositor's remark. Most compounds without a hit are left out; they make up all but 18% or so of the library. Unless noted, calls come from the whole dose curve; as a rule, active = well fitted curve in the direction sought with a large enough effect; inconclusive = small, poorly fitted or top-dose-only effect, or another doubt; inactive = no such curve, though single readings can be large; an effect the other way counts as inactive or inconclusive. Unless noted, % is set by controls: 0 for no effect and ±100 for the full control effect.

SMILES	DT40 TDP1 CPT	RORg inh	LDHA inh	VP16 counter	DT40 TDP1 no CPT	IL-1B inflam inh
CCOC(=O)c1ccc(S(=O)(=O)N2CC(=O)Nc3ccccc32)cc1	18µM*	8%	-1	-18%	18µM*	17
COc1ccc(C2OC34CCCCC3C(C#N)(C#N)C2(C#N)C(=N)O4)cc1 (stereo not drawn)	5.8µM*	-1%	13	3%	7.3µM*	19
CC1(C)CCCC(C)(C#CCN2CCN(C(=O)c3ccccc3)CC2)O1 (stereo not drawn)	x	x	5	x	x	x
CCN(CC)CC(=O)N1CCN(c2nc(C(C)C)c3c(c2C#N)CC(C)(C)OC3)CC1	x	x	-1	x	x	x
CC(C(=O)O)c1ccc(-c2ccccc2)c(F)c1 (stereo not drawn)	-2%	31%	-6	6%	-10%	2
COc1ccc(CN(C)Cc2cc(=O)oc3c(C)c(C)ccc23)cc1	x	x	-12	x	x	x
COc1ccccc1N1CCN(S(=O)(=O)c2ccc(F)c(C(=O)Nc3ccc(Cl)cc3C(F)(F)F)c2)CC1	u	x	-5	x	21µM*	x
Brc1ccc2c(c1)CNc1c(ncnc1N1CCOCC1)O2	16µM*	32%	-4	4%	u	-12
C[C@@]12C(=O)N(c3cccc(F)c3)C(=O)N1[C@@H]1c3ccccc3OC[C@@H]1[C@H]2c1ccccc1	u	x	-4	x	15µM*	-8
O=[N+]([O-])c1ccc(NNC(=S)Nc2ccccc2)cc1	4.5µM*	u	1	u	2.8µM*	-18
COc1ccc(NC(=O)c2nc3ccccc3nc2N2CCOCC2)cc1	x	x	-19	x	x	x
CN(C(=O)CSC1=NCCS1)c1ccccc1	0%	15%	-6	19%	-5%	0
CS(=O)(=O)c1cnc2c(-c3ccc(F)cc3)cnn2c1N	-14%	11µM*	0	-25%	-28%	9
O=C(c1ccc2c(c1)N(Cc1ccc(F)cc1)C(=O)c1ccccc1S2(=O)=O)N1CCN(Cc2ccccc2)CC1	12µM*	x	1	x	8.2µM*	x
O=c1oc2ccccc2c(O)c1C=NCc1ccccn1	-16%	0.56µM*	3	1µM*	-24%	20
c1ccc(-c2nc(CSc3nnnn3C3CCCCC3)co2)cc1	x	x	-2	x	x	x
O=C1CCN(CCc2ccccc2)CCN1CCSc1ccc(Br)cc1	u	27%	0	5%	u	-16
CCCn1c(-c2cccc(Br)c2)nc2ccccc21	-18%	x	-5	x	-26%	x
Cc1cccc(-c2nc3c(c(SCC(=O)N4CCOCC4)n2)Cc2c(CO)cnc(C)c2O3)c1	u	2%	1	u	3.7µM*	u
Fc1cccc(-n2cc(-c3ccccc3)c3c(=S)nc[nH]c32)c1	u	2.5µM*	-1	0.63µM*	21µM*	21
[O-][N+]1=c2ccc(Nc3ccccc3)cc2=NC12CCCCC2	3.7µM*	10µM*	33	13µM*	4.1µM*	-98*
Cc1csc(NC(=O)C(Cc2ccccc2)n2cccc2)n1 (stereo not drawn)	29µM*	-17%	-1	11%	u	-18
O=C(O)CCNc1ccc(NCCC(=O)O)c2c1C(=O)c1ccccc1C2=O	u	-44%	1	u	u	0
O=C(c1ccccc1Br)N(Cc1cccc2[nH]ccc12)C1CC1	x	x	6	x	x	x
O=C1Nc2cc(C(=O)N3CCOCC3)ccc2S/C1=C\c1ccccc1	u	20%	-9	-2%	23µM*	-24
SMILES	DT40 TDP1 CPT	RORg inh	LDHA inh	VP16 counter	DT40 TDP1 no CPT	IL-1B inflam inh
N=c1c2c(n(Cc3ccc(F)cc3)c3c1CCC3)CCCC2	0.82µM*	-13%	-7	-12%	1µM*	0
Cc1ccc(C(CC(=O)Nc2cc(C)cc(C)c2)N2Cc3ccccc3C2=O)cc1 (stereo not drawn)	15µM*	x	-18	x	23µM*	x
CCCc1cc(=O)n(-c2nc3ccccc3s2)[nH]1	0%	u	0	0%	17%	11
O=C(Nc1ccccc1Cl)c1ccc(-c2ccccc2)cc1	x	x	-3	x	x	x
COc1ccc(-c2nn(-c3ccccc3)cc2/C=N/O)cc1OC	u	1µM*	0	1.8µM*	26µM*	-11
CCS(=O)(=O)c1ccc(O)c(NC(=O)c2cc(-c3ccccn3)nc3ccccc23)c1	u	x	-8	x	u	20
CC1CCN(C(=S)SCc2nc(N)nc(Nc3ccccc3)n2)CC1	-12%	-65%	1	6%	-12%	-9
Cc1cccc(OCC(=O)Nc2ccc(N3CCN(C(=O)c4ccccc4)CC3)cc2)c1C	u	8%	-2	-20%	u	i
COc1cc(C(=O)Nc2ccc3c(c2)Cc2ccccc2-3)cc(OC)c1OC	-22%	-7%	-5	-21%	u	0
Cc1sc(NC(=O)c2nn(C)c(=O)c3ccccc23)nc1-c1ccc(F)cc1	x	x	4	x	x	x
COc1ccc([C@H]2CC(=O)C=C(C#CC(C)(C)C)C2)cc1	u	x	-15	x	u	-21
Cc1cc2cc(C(=O)O)ccc2o1	x	x	-3	x	x	x
CCCSc1ncc(Cl)c(C(=O)N(Cc2ccc(Cl)cc2)Cc2ccco2)n1	u	x	-5	x	u	x
CC1(C)CC(=O)C(N=Nc2cc(Cl)c(Cl)c(Cl)c2)=C(O)C1	-1%	26%	-1	u	0%	32
CCOc1ccc(Nc2nc(N)nc(CSC(=S)N3CCN(c4ccccc4)CC3)n2)cc1	15µM*	-17%	-1	10%	18µM*	-1
NC(=O)c1nsc(C(=O)N(c2ccccc2)C(C(=O)NCc2ccc(F)cc2)c2ccco2)c1N (stereo not drawn)	u	u	-9	0%	u	24
O=C(CCC1N=C2c3ccccc3N=C(SCc3ccccc3F)N2C1=O)NCc1ccccc1 (stereo not drawn)	u	x	-3	x	18µM*	x
